# PubChem BioAssay
# “And” between values parts separate entries of the source, which are not always exact repeats. Equal entries are not always repeated. The source made the active and inactive calls.
# How the values were obtained:
# [1] = biological target: Albumin (Bos taurus) (UniProt P02769); assay: bovine serum albumin binders on microarray, profiling panel, artefact control for SMM control protein annotation, biochemical, small-molecule microarray, Alexa647 label, 635/667 nm fluorescence (AID 1118); conditions: BSA-A647 binding, fluorescence 635 nm, higher = more signal;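 also: score merges 667 nm emission intensity and signal-to-noise per printed compound spot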
# Sequence of Albumin (Bos taurus) (P02769 whole entry, looked up): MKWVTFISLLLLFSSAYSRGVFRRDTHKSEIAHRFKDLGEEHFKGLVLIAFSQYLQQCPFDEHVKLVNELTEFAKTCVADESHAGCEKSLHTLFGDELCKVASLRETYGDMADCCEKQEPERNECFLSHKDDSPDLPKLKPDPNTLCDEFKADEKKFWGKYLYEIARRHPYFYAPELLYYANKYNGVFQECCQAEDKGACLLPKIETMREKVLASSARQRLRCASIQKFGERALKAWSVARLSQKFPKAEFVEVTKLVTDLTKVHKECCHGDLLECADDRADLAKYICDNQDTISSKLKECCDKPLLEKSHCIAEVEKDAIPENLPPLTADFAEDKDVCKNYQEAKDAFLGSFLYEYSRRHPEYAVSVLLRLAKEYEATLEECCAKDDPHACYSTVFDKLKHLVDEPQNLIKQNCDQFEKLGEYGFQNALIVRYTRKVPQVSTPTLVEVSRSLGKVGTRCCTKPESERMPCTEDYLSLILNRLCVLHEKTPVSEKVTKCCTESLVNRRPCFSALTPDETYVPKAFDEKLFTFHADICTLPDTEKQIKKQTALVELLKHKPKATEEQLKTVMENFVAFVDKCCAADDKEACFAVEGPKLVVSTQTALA
# [2] = small-molecule microarray binders of probe aXIP, primary screen, biochemical, NeuroSMM set, 635/667 nm fluorescence (AID 1119); conditions: higher = more signal, called active from +8 up or from −8 down;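 also: probe is the protein aXip251-270 applied at 1 µg/mL to compound-printed slides; binding of probe to printed compounds measured as 667 nm fluorescence plus signal to noise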
# [3] = small-molecule binders of probe aNOTCH3, primary screen, biochemical, small-molecule microarray, 635/667 nm fluorescence (AID 1120); conditions: higher = more signal;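 also: probe is a biotin-tagged antibody raised against NOTCH3 rather than NOTCH3 protein; score merges spot fluorescence near 667 nm with spot signal to noise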
# [4] = small-molecule binders of probe aNOTCH2, primary screen, biochemical, small-molecule microarray, 635/667 nm fluorescence (AID 1121); conditions: higher = more signal;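 also: score merges feature fluorescence read at 667 nm with its signal to noise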
# [5] = biological target: Carbonic anhydrase 2 (Homo sapiens) (UniProt P00918); assay: CAII small-molecule binders, profiling panel, biochemical, small-molecule microarray, Alexa647-labelled CAII (AID 1122); conditions: CAII-A647 binding fluorescence, higher = more signal
# [6] = COS7 lysate on small-molecule microarray, probe aHis, 635 nm (AID 1123); conditions: COS7 cell lysate, fluorescence, higher = more signal;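 also: z-score combines 667nm fluorescence intensity with signal-to-noise per printed compound spot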
# [7] = compound binding in COS7 lysate, probe aLAP1, primary screen, cell lysate, small-molecule microarray (AID 1124); conditions: probe aLAP1, fluorescence, higher = more signal;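 also: lysate comes from COS7 cells expressing LAP1 and is applied at 0.3 µg/mL; score merges spot fluorescence near 667 nm with signal-to-noise over triplicate slides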
# [8] = system: Sam68 (KHDRBS1); assay: Sam68 small-molecule binders, primary screen, biochemical, small-molecule microarray, 635 nm fluorescence (AID 1125); conditions: small-molecule microarray binding, higher = more signal;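 also: score merges 667 nm channel intensity with signal to noise over triplicate slides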
# [9] = system: Chordin-like protein 2 (CHRDL2); assay: CHRDL2 small-molecule binders, primary screen, biochemical, small-molecule microarray, 635 nm fluorescence (AID 1126); conditions: small-molecule microarray binding, fluorescence 635 nm; higher = more signal;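 also: printed compound slides probed with Chrdl2 protein at 4 µg/mL for 1 h at 4 C; score merges 667 nm emission intensity with signal to noise over three replicate slides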
# [10] = biological target: Concanavalin-A (Canavalia ensiformis) (UniProt P02866); assay: ConA small-molecule binders, primary screen, artefact control for SMM control protein annotation, biochemical, small-molecule microarray, Alexa647 label, 635 nm (AID 1127); conditions: ConA-A647 binding fluorescence, higher = more signal;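 also: z combines 667 nm emission intensity with signal-to-noise across three replicate slides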
# Sequence of Concanavalin-A (Canavalia ensiformis) (P02866 whole entry, looked up): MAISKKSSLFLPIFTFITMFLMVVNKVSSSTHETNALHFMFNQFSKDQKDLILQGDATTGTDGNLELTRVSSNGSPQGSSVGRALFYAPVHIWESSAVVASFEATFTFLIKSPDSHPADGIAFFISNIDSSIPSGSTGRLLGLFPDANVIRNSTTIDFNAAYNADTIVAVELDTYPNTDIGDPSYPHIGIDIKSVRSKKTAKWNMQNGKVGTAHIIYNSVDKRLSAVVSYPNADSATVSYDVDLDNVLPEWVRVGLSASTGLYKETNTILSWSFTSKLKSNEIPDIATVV
SMILES,composite z-score [1],composite Z-score [2],composite z-score [3],composite z-score [4],composite z-score [5],composite z-score [6],composite z-score [7],composite z-score [8],composite z-score [9],composite z-score [10]
COC(=O)C1=C(C)N(Cc2ccccc2)C2=C3C(=O)N(C)C(=O)[C@@H]3[C@@](O)(C(=O)OC)C(=O)N2[C@@H]1c1ccccc1,0.0056 and 0.0685,0.204 (inactive) and -0.12 (inactive),0.134 and -0.101,-0.151 and -0.0619,0.422 and -0.123,-0.332 and -0.0088,1.36 and 0.499,-0.239 and 0.267,0.37 and 0.38,0.17 and 0.178
C=CCN(C(=O)C1N(C(C)(C)CO)C(=O)C2C(C(=O)O)C3C=CC21O3)C(C)(C)C (stereo not given),-0.768 and -1.3,-0.057 (inactive) and -0.12 (inactive),-0.664 and -0.47,-0.154 and -0.208,0.856 and 0.799,-1.2 and 0.643,-0.393 and 1.52,-0.967 and -0.65,-3.3 and -1.67,-0.855 and -1.83
C=CCN(C(=O)C1N(c2c(Cl)cccc2CO)C(=O)C2C(C(=O)O)C3C=CC21O3)c1ccc(OC)cc1 (stereo not given),0.14 and -0.586,-0.172 (inactive) and -0.621 (inactive),-0.786 and -0.515,-0.46 and -0.162,0.376 and -0.184,0.016 and -0.849,0.137 and -0.803,-0.608 and -1.33,-0.702 and -2.38,-0.494 and -1.23
CC[C@@H]1C(Sc2ccccc2)C(C(=O)O)[C@H](c2ccc(C)cc2)N1S(=O)(=O)c1ccc(C)cc1 (stereo not given in full),0.978 and 0.899,0.242 (inactive) and 1.85 (inactive),0.411 and -0.022,0.0739 and -0.0635,0.232 and 0.755,0.893 and 2.52,0.541 and 0.418,1.33 and 1.3,-0.682 and -0.367,1.22 and 1.09
CON(C)C(=O)c1nnc2c3ccccc3n(S(=O)(=O)c3ccc(C)cc3)c2n1,0.622 and 0.0016,0.891 (inactive) and 0.79 (inactive),-0.0111 and 0.211,-0.104 and -0.109,0.393 and 0.481,0.19 and 1,0.101 and 0.208,0.41 and 1.3,0.828 and 0.553,1.1 and 1.14
C=CCN(C(=O)C1N(CCOCCO)C(=O)C2C(C(=O)O)C3C=CC21O3)C(C)(C)C (stereo not given),0.106 and -0.502,0.519 (inactive) and -0.158 (inactive),-0.465 and -0.469,-0.116 and -0.153,-0.115 and -0.524,-0.717 and -1.47,-0.882 and -0.478,-1.29 and -0.941,-3.33 and -1.51,-0.455 and -0.884
C=C[C@@H](OC)[C@H](O)c1ccc(O)c(F)c1,-0.131 and 0.529,1.31 (inactive) and -0.643 (inactive),-0.502 and -0.544,-0.266 and -0.254,0.881 and -0.182,-0.385 and -0.626,1.24 and -1.16,-0.697 and -1.48,-0.952 and -0.984,-0.904 and -1.04
C=CCN(CCCCC)C(=O)C1N(CCOCCO)C(=O)C2C(C(=O)O)C3C=CC21O3 (stereo not given),0.92 and -1.47,2.54 (inactive) and -0.487 (inactive),-0.496 and -0.461,-0.195 and -0.189,0.853 and 0.794,-0.568 and 0.294,-0.615 and 1.6,-3.26 and -1,-2.12 and -3.36,-1.88 and -1.67
COC(=O)[C@@]1(Cc2ccccc2)[C@H]2c3cc(C(=O)N(C)C)n(Cc4ccc(C)c(F)c4F)c3C[C@H]2CN1C(=O)c1ccccc1,0.821 and 0.859,0.392 (inactive) and -0.26 (inactive),0.141 and 1.27,0.106 and -0.0977,0.72 and 0.653,2.51 and 2.94,0.289 and 0.612,0.998 and 1.34,-1.32 and -0.528,0.201 and 1.18
C#CCCCON=C1C[C@@H](O)[C@@H](O)[C@@H]2[C@@H]3C(=O)N(C4CCCCC4)C(=O)[C@@H]3CC[C@H]12,0.691,-0.393 (inactive),-0.0006,-0.11,0.508,0.186,0.806,0.866,-0.133,1.15
C=CCN(CCCCC)C(=O)C1N(c2c(Cl)cccc2CO)C(=O)C2C(C(=O)O)C3C=CC21O3 (stereo not given),-1.16 and -0.735,-0.823 (inactive) and 0.131 (inactive),-0.508 and -0.548,-0.245 and -0.184,0.846 and 0.315,-0.115 and -0.621,-0.0989 and -0.178,-0.331 and -0.297,-2.24 and -2.28,-1.5 and -0.938
C=CCN(C(=O)C(c1cccs1)N(C(=O)/C=C\C(=O)O)c1c(Cl)cccc1CO)c1ccc(OC)cc1 (stereo not given),-0.464 and -0.473,-0.244 (inactive) and 0.222 (inactive),-0.374 and -0.246,-0.179 and -0.127,0.819 and 0.837,1.8 and 0.329,0.78 and 0.281,-0.818 and -0.2,-4.02 and -0.896,-0.772 and -1.14
C=CCN(C(=O)C(c1cccs1)N(C(=O)/C=C\C(=O)O)c1ccc(CCO)cc1)c1ccc(OC)cc1 (stereo not given),0.254 and -1.1,-0.16 (inactive) and -0.902 (inactive),-0.299 and -0.451,-0.164 and -0.19,0.89 and -0.733,-0.416 and -1.29,-1.17 and 0.112,-1.79 and -2.22,-1.65 and -3.12,-1.33 and -2.24
C[N+](C)(C)CCCCNC(=O)[C@H]1C[C@H]2C(=O)N[C@@H](CCCC[N+](C)(C)C)C(=O)N2[C@H]1c1cccc(OCCO)c1,-0.741 and -0.3,2.4 (inactive) and 1.3 (inactive),0.0533 and 0.245,-0.0974 and -0.131,0.851 and 0.463,1.38 and 1.49,0.848 and 0.953,0.25 and 1.32,1.17 and 1.53,0.744 and 1.05
COc1ccc(-c2ccc3c(n2)CCCN3CC(O)CN2CCCc3nc(-c4ccc(Br)cc4)ccc32)cc1 (stereo not given),0.479 and 0.259,1.48 (inactive) and 2.85 (inactive),0.448 and 0.392,-0.0125 and -0.0349,0.491 and 0.44,-0.0214 and 0.91,0.984 and 0.29,0.764 and 0.301,0.708 and 0.919,0.677 and 0.632
COC(=O)C1=C(C)N(Cc2ccccc2)[C@]23O[C@](C(=O)OC)(C(=O)N2[C@@H]1c1ccccc1)[C@H]1C(=O)N(C)C(=O)[C@H]13,0.899 and 0.489,-0.0443 (inactive) and 0.0886 (inactive),-0.212 and 0.0751,-0.116 and -0.148,0.354 and 0.309,0.909 and 0.901,0.262 and -0.0393,1.19 and 0.0927,0.0101 and 0.385,1.08 and -0.174
C=C[C@@H](C)[C@H](O)c1ccc(O)c2ccccc12,-0.0066 and 0.457,0.342 (inactive) and 0.259 (inactive),-0.209 and -0.454,-0.247 and -0.223,-0.211 and -0.59,0.294 and -0.0874,0.279 and -0.559,-0.309 and -1.66,1.34 and 0.0548,-0.418 and -1.3
C=C[C@@H](OC)[C@H](O)c1ccc(OCCO)cc1,-0.128 and 0.397,-0.158 (inactive) and -0.292 (inactive),-0.323 and -0.465,-0.227 and -0.142,0.831 and 0.847,-0.236 and -0.474,1.48 and -0.402,-0.352 and -1.38,-0.866 and -1.44,-1.26 and -1.04
COC(=O)C1=C(C)N(Cc2ccccc2)[C@]23O[C@](C(=O)OC)(C(=O)N2[C@@H]1c1ccccc1)[C@@H](C(=O)OC)[C@H]3C(=O)OC,0.0583 and -0.396,-0.179 (inactive) and -0.813 (inactive),-0.0947 and -0.0892,-0.165 and -0.106,0.266 and -0.244,0.189 and -0.172,-0.429 and -0.258,-0.192 and 0.227,-0.34 and 0.406,-1.07 and 0.249
